ChEMBL document CHEMBL3988442, “University of Dundee, Small-Polar-MMV Screening Library” (2021)
Among all 48,000 compounds or so, about 13,000 (27%) showed an effect of 50% or more. The list shows a part of the results.

Tested on: Wolbachia pipientis
Assay: Anti-Wolbachia Cell-Based Screen
Format: functional
Parameters: scale not given: in the data most compounds retested in dose-response had high values
Settings: 5 µM

Compound	Percent Effect [%]
O=C1C(Sc2nc(=O)ccn2C2CC2)CCN1c1ccccc1 (centres undefined)	-7.516
COC(=O)C(C)(C)C(C)(C)NC(=O)Nc1nnc(-c2ccccn2)s1	-11.99
O=C(O)C(F)(F)F.c1ccc(-c2ccc3nc(C4CCN(CC5CC5)CC4)nn3c2)cc1	21.53
CN(Cc1noc(C(C)(C)C)n1)CC1CCN(CCO)CC1	-10.5
Cc1cc(C(=O)N2CCO[C@H]3[C@H](OCCN(C)C)CC[C@@H]32)c(C)[nH]1.O=C(O)C(F)(F)F	104.2
N#Cc1cccc(N2CCC3(CCC(=O)N(CC4CCCO4)C3)CC2)n1 (centres undefined)	-19.35
COc1ccc(CN(C)C(=O)NCc2c(C)cc(C)[nH]c2=O)cc1	-0.4347
CC(C)c1nccn1C1CCCN(C(=O)c2ccn(C)c(=O)c2)C1 (centres undefined)	-3.204
Cc1nn(C)c(Cl)c1C1CCCN1c1ncnc2sccc12 (centres undefined)	-14.86
Cc1cc(N2CCN(c3nc4ccccc4cc3CO)CC2)nc(C)n1	9.089
Cn1cc(C(=O)N2CCCCC2CCc2ccc(O)cc2)cn1 (centres undefined)	-2.601
CC(C)n1ccc2c(NC(=O)c3n[nH]c4c3CCC4)cccc21	99.33
CC(NC(=O)c1cc2n(n1)CCCN(C)C2)c1cn2ccsc2n1 (centres undefined)	-3.947
CN1CCN(C(=O)c2cnc3c(cnn3C3CCCC3)c2)CC1	4.55
COc1ccnc(N2CCN(C(=O)c3cc(C4CC4)[nH]n3)CC2)n1	-20.97
CC(C)c1nc(C2CCCN2CC(=O)N2CCc3ccccc32)no1 (centres undefined)	8.047
COCCN(Cc1ccoc1)C(=O)c1ccccn1	112.1
CC(=O)N1CCOC2(CCCN(Cc3ccc(Cl)c(C(F)(F)F)c3)C2)C1 (centres undefined)	-8.143
CCNc1ncc(C(=O)NCC2OCCc3ccccc32)cn1 (centres undefined)	-9.42
CCC(C(=O)NC1CCN(S(C)(=O)=O)CC1)n1cccn1 (centres undefined)	-1.013
CC(=O)N1CCC(C(=O)NCc2cc[nH]n2)(c2ccccc2)CC1	107.6
O=C(NC1CCC1)[C@@H]1CCO[C@@H]2CCN(CCc3ccccc3)C[C@H]21.O=C(O)C(F)(F)F	10.39
O=C1NCC(C(=O)N(Cc2cccc(Br)c2)C2CC2)N1 (centres undefined)	3.322

Compound	Percent Effect [%]
N#Cc1ccc(CN2C[C@@H]3OCC(=O)N[C@@H]3C2)cc1	-14.55
Cc1ccc(-c2csc3c(=O)[nH]c(N4CCCC(C(N)=O)C4)nc23)cc1 (centres undefined)	13.87
O=C(NCCCC(=O)N1Cc2ccccc2C1)NCc1ccsc1	1.068
COC(=O)c1cccc(C2CNCCN2C(C)=O)c1 (centres undefined)	103.9
CC(NC(=O)c1cnccn1)c1nnc2ccccn12 (centres undefined)	-8.378
N#Cc1ccc(Cl)cc1NCC1CC1	111.8
CN(C)CCN(C)c1cc(N2CCN(c3ccccn3)CC2)ncn1	127.7
Cc1nc(C(=O)NCCS(=O)(=O)N2CCCC2)cs1	99.98
Cc1nc(CC(=O)N2CCC(Nc3cccnn3)CC2)cs1	10.36
Cc1cc(C)n(Cc2cc(C(=O)N3CCCC3c3ccccn3)n[nH]2)n1 (centres undefined)	101.3
N#Cc1ccc(SCCC(=O)Nc2ccc(CC(N)=O)cc2)cc1	-23.76
CC(=O)N1CCCN(C(=O)NCc2ccc(-c3ccn[nH]3)cc2)CC1	101.6
O=C(Oc1ccccc1)N1CCC(CNS(=O)(=O)c2cccnc2)CC1	12.7
O=C(NCC1CCCO1)c1cc(-c2cccnc2)c2cnccc2n1 (centres undefined)	70.74
O=C(Nc1cn[nH]c1)NC1CCN(c2ccccc2OC(F)F)C1 (centres undefined)	-20.77
Cc1cnc(C(=O)N2CC[C@H]3C[C@@H](c4nc(C)cs4)O[C@@H]3C2)cn1	-16.87
Cc1ccccc1C(=O)NCc1ccc(N2CCNC(=O)C2)cc1	3.423
CO[C@H]1CN(Cc2ccc(F)c(F)c2)C[C@@]12CCCO2	125.7
CCN1CCC2(CC1)CC(CC(=O)N(C)C)c1ccc(F)cc12 (centres undefined)	112.9
COc1cc(N2CCCC3(CCN(c4cccnc4)C3=O)C2)ncn1.O=C(O)C(F)(F)F (centres undefined)	-87.96
O=C1NC(C(=O)NCc2cccnc2Oc2ccc(F)c(F)c2)CO1 (centres undefined)	103.5
COC(=O)c1ccc(CNC(C)c2ccc(S(C)(=O)=O)cc2)cc1 (centres undefined)	-2.189
O=C(c1nc(=O)[nH]c2ccccc12)N1CCCC(CC2CC2)(C(=O)O)C1 (centres undefined)	-2.768

Compound	Percent Effect [%]
Cc1cc(CC(=O)NC2CCCN(Cc3ccccc3)C2=O)n[nH]1 (centres undefined)	128.5
CN(C)CCn1ccnc1C1CCCN(C(=O)CCc2cccnc2)C1 (centres undefined)	-16.88
CSCCC(NC(=O)c1ccc2ccccc2n1)C(=O)NC(C)C (centres undefined)	0.7963
Cc1nc(-c2cncnc2C2CCCNC2)no1.Cl.Cl (centres undefined)	112.4
CN(C)C(=O)CN1C[C@@H]2CC[C@H](C1)N(Cc1cc(F)ccc1F)C2	15.49
Cc1ccc(OCCC(=O)NC2CC(=O)N(C)C2)cc1C (centres undefined)	-10.49
O=C(O)c1cccc(N2CCC(Oc3cccc(F)c3)CC2)n1	3.827
CC(=O)NCc1ccc(C(=O)N2CCCCC2Cn2cccn2)o1 (centres undefined)	-0.4212
Cc1ccc(N(C)[C@@H]2CC[C@@H]3CN(C(=O)Cc4cccs4)C[C@@H]32)nn1	112.9
CC(C)COc1cncc(NCc2nnc3ccccn23)n1	-11.09
O=C1O[C@@H]2CN(Cc3ccccn3)C[C@@H]2N1CCCc1ccc(F)cc1	2.234
CCOc1ncccc1CNC(=O)N1CCCC1c1cc(C)no1 (centres undefined)	3.544
COc1ccccc1CC(C)(C)NC(=O)CC(F)(F)F	-8.852
Cc1nc(CN2CCN(C(=O)CCc3cccc(Cl)c3)CC2)no1	2.234
COC(=O)c1cccc(C2CNCCN2C)c1 (centres undefined)	77.97
CC(=O)c1ccc(N2CCCC(CO)(Cc3ccccc3C)C2)nc1 (centres undefined)	-1.793
CCOCc1cncc2c1CCN(S(=O)(=O)c1ccc(C)cc1)C2	7.269
CCCc1nn(C2CCCN(C(C)C)C2=O)c(=O)o1 (centres undefined)	-1.45
COc1ccc(C(=O)N(c2ccc(OC)c(F)c2)C(C)C)cn1	3.547
O=C(NCC1CC1)C1CSCN1S(=O)(=O)c1cccc(F)c1 (centres undefined)	-6.551
COCCN1C[C@H]2CC[C@@H]1CN(Cc1cc(=O)c3cc(C)ccc3[nH]1)C2	-2.085
Cc1cccc(-c2ccc3nc(C4CCN(CC5CC5)CC4)nn3c2)c1.O=C(O)C(F)(F)F	10.89
CCN(C)C(=O)c1ccnn1-c1ccc2ccccn12	-2.565
